# Measurements: PubChem BioAssay (EPA / NIEHS)
# Records with an inconclusive call do not appear. Activity calls are given as the source filed them. Rule for the calls: active = hit-call score of the fitted dose curve at least 0.9, where 1 is the maximum; inconclusive = response in the unintended direction; inactive = score below 0.9.
# Columns and labels:
# [1] = tested on: frog Estrogen Receptor (ER), gene 398734; test: ATG_frER1_XSP2: Attagene TRANS-FACTORIAL Multi-Species (XSP2) HepG2 Assay for frog Estrogen Receptor (ER) (AID 2283821);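 note: hits raise reporter mRNA above DMSO baseline so potency means agonist or activator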
# In short: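 Reporter mRNA induction, detected as fluorescence after RT-PCR and capillary electrophoresis, is the endpoint; activity is fitted upward against DMSO. Cells are human liver HepG2 carrying transfected NR-Gal4 chimeras with GAL4-UAS-driven reporters, harvested 24 h post-dosing.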
# [2] = biological target: zebrafish Thyroid Hormone Receptor beta (TRb), thrb (gene 30607) (UniProt Q9PVE4); test: ATG_zfTRb_XSP2: Attagene TRANS-FACTORIAL Multi-Species (XSP1) HepG2 Assay for zebrafish Thyroid Hormone Receptor beta (TRb) (AID 2283836)
# Sequence of zebrafish Thyroid Hormone Receptor beta (TRb), thrb (gene 30607) (Q9PVE4 whole entry, looked up, the tested form may be a part): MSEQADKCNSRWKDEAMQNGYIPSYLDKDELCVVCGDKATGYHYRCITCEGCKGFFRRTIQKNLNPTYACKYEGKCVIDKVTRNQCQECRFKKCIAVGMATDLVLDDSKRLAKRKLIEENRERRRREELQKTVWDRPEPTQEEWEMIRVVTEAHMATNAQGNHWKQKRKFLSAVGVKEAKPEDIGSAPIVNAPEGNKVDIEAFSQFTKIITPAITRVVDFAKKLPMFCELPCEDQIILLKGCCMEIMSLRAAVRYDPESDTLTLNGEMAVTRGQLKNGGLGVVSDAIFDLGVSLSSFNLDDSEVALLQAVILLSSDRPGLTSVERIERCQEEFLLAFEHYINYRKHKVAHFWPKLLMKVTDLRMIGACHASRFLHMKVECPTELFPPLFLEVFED
# In short: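 Reporter transcripts measured by RT-PCR, 6-FAM labelling, HpaI digestion and capillary electrophoresis after 24 h chemical exposure. Human HepG2 cells carry an exogenous zebrafish TRb-GAL4 chimera; medium included 3 nM 6-alpha-fluorotestosterone plus 1.5 nM norgestrel.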
# [3] = biological target: Retinoic acid receptor alpha (Homo sapiens) (UniProt P10276); test: NVS_NR_hRARa_Agonist: NovaScreen (NVS) Nuclear Receptor Binding Assay for human Retinoic Acid Alpha Receptor Agonism (RAR) (AID 2283361)
# In short: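 TR-FRET signal, 2 h post-dosing; cell-free extracted protein; DMSO = baseline, positive fitting direction; 25 uM single-point duplicate, then concentration series for actives.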
# [4] = TAMU_HCS_1.5hr_SingleDonor1434_Cytotoxicity: Cytotoxicity Assessment using High-content Screening (HCS) Fluorescent Imaging for the Texas A&M University (TAMU) 1.5-hr Human Induced Pluripotent Stem Cell (iPSC)-derived Cardiotoxicity Assay (AID 2284234)
# In short: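 Nuclear counts from Hoechst 33342 imaging define cytotoxicity here, with EC10 (10% cell-count loss relative to DMSO) as point of departure. iPSC cardiomyocytes received 0.2-100 uM test chemical in 0.5% DMSO for 1.5 h at 37 C.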
# [5] = tested on: Thyroperoxidase (TPO), gene 445522; test: CCTE_Simmons_GUA_TPO: CCTE's Guaiacol Assay for Thyroperoxidase (TPO) Inhibition, Simmons Lab (AID 2283750)
# In short: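 Porcine thyroid microsomes (25 ug) in 200mM potassium phosphate, preincubated 30 s at 37C with compound (8 concentrations, 5 nM–87.5 uM) and 35mM guaiacol; 1mM H2O2 starts reaction. Absorbance change at 450nm over first 80 s; loss of signal versus DMSO, three replicates.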
# [6] = biological target: human Matrix Metalloproteinase-2 (MMP2), MMP2 (gene 4313) (UniProt P08253); test: NVS_ENZ_hMMP2: NovaScreen (NVS) Enzymatic Assay for human Matrix Metalloproteinase-2 (MMP2) (AID 2283184)
# In short: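 Compounds first screened in duplicate at a single 25 uM, with actives followed up in concentration series. Recombinant human MMP2 cleaves a fluorogenic substrate; fluorescence taken at 1 h, inhibition fitted relative to DMSO.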
# [7] = biological target: human AKT serine/threonine Kinase 1 (AKT1), AKT1 (gene 207) (UniProt P31749); test: NVS_ENZ_hAKT1: NovaScreen (NVS) Enzymatic Assay for human AKT serine/threonine Kinase 1 (AKT1) (AID 2283138)
# Sequence of human AKT serine/threonine Kinase 1 (AKT1), AKT1 (gene 207) (P31749 whole entry, looked up): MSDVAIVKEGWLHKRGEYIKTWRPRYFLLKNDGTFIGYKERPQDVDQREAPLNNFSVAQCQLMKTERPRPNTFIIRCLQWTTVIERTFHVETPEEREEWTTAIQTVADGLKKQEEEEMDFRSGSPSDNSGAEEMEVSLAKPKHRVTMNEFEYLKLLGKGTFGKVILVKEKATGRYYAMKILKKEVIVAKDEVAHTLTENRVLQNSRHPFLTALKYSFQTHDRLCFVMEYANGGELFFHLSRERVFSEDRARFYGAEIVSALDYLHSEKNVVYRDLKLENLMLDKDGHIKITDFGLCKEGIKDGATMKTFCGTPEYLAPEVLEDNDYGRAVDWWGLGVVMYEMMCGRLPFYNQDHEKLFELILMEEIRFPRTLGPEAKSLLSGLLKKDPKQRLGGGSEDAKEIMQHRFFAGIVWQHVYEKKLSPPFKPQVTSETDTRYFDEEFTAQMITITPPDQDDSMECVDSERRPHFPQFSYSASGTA
# In short: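 Screening first at 25 uM (duplicate), with threshold-passing chemicals re-tested in concentration series to a 50 uM maximum. Kinase activity read by fluorescence with mobility-shift separation of substrate and product, 1 h after dosing, DMSO baseline.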
# [8] = biological target: human Casein Kinase 1-delta (CK1D), CSNK1D (gene 1453) (UniProt P48730); test: NVS_ENZ_hCK1D: NovaScreen (NVS) Enzymatic Assay for human Casein Kinase 1-delta (CK1D) (AID 2283148)
# Sequence of human Casein Kinase 1-delta (CK1D), CSNK1D (gene 1453) (P48730 whole entry, looked up): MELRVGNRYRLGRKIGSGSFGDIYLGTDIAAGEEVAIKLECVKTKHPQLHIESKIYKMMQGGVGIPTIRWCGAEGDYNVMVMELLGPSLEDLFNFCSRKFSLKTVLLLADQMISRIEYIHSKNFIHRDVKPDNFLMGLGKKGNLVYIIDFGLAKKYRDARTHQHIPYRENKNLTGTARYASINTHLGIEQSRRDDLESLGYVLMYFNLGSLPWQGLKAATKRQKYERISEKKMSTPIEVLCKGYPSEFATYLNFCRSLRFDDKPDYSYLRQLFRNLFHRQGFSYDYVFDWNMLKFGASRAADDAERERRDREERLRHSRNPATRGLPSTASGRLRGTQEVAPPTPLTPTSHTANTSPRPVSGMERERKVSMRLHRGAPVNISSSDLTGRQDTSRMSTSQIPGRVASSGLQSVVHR
# In short: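 Recombinant human CK1-delta, cell-free; fluorescent substrate with electrophoretic mobility-shift separation of product, read 1 h after dosing. Single 25 uM duplicate screen, then concentration-response up to 50 uM; loss of signal vs DMSO.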
# [9] = biological target: human Colony Stimulating Factor 1 Receptor (CSF1R), CSF1R (gene 1436) (UniProt P07333); test: NVS_ENZ_hCSF1R: NovaScreen (NVS) Enzymatic Assay for human Colony Stimulating Factor 1 Receptor (CSF1R) (AID 2283150)
# Sequence of human Colony Stimulating Factor 1 Receptor (CSF1R), CSF1R (gene 1436) (P07333 whole entry, looked up): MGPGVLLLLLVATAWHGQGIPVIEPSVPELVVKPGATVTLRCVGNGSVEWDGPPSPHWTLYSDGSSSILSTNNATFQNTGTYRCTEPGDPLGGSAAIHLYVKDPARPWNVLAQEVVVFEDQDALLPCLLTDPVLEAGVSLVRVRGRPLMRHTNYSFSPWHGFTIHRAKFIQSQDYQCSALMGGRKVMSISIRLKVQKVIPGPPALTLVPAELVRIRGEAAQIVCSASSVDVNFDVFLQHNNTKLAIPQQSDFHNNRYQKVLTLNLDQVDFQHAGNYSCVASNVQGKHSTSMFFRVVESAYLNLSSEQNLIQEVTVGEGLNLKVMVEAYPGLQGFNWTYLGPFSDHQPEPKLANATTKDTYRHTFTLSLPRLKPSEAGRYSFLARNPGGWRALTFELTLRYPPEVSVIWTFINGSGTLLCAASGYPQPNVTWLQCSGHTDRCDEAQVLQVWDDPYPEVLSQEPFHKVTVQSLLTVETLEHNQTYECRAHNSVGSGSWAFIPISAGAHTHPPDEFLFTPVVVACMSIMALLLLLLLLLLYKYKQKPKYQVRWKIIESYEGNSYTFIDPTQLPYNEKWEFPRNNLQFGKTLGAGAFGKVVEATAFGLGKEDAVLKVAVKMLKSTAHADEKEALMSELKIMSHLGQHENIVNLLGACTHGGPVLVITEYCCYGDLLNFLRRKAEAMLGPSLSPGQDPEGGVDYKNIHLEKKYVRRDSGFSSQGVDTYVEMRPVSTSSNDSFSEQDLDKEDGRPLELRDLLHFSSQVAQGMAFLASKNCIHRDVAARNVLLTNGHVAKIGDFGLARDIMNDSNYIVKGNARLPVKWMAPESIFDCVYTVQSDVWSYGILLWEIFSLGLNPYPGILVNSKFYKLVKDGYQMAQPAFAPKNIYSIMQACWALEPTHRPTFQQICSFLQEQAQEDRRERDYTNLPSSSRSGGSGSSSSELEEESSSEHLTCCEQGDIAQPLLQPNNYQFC
# In short: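 Compounds screened in duplicate at 25 uM, then concentration-response (top 50 uM) for those passing threshold such as 30% inhibition; recombinant CSF1R activity measured 1 h post-dosing via fluorescent substrate/product mobility-shift separation, loss of signal versus DMSO.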
# [10] = biological target: human FYN Proto-Oncogene, Src family Tyrosine Kinase (Fyn), FYN (gene 2534) (UniProt P06241); test: NVS_ENZ_hFyn: NovaScreen (NVS) Enzymatic Assay for human FYN Proto-Oncogene, Src family Tyrosine Kinase (Fyn) (AID 2283161)
# In short: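 Cell-free kinase activity read by fluorescence after mobility-shift separation of substrate and product, 1 h post-dose. Initial single concentration 25 uM in duplicate, then concentration-response follow-up; DMSO baseline.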
# [11] = biological target: Tyrosine-protein phosphatase non-receptor type 11 (Homo sapiens) (UniProt Q06124); test: NVS_ENZ_hPTPN11: NovaScreen (NVS) Enzymatic Assay for human Protein Tyrosine Phosphatase Non-receptor Type 11 (PTPN11) (AID 2283202)
# Sequence of Tyrosine-protein phosphatase non-receptor type 11 (Homo sapiens) (Q06124 whole entry, looked up): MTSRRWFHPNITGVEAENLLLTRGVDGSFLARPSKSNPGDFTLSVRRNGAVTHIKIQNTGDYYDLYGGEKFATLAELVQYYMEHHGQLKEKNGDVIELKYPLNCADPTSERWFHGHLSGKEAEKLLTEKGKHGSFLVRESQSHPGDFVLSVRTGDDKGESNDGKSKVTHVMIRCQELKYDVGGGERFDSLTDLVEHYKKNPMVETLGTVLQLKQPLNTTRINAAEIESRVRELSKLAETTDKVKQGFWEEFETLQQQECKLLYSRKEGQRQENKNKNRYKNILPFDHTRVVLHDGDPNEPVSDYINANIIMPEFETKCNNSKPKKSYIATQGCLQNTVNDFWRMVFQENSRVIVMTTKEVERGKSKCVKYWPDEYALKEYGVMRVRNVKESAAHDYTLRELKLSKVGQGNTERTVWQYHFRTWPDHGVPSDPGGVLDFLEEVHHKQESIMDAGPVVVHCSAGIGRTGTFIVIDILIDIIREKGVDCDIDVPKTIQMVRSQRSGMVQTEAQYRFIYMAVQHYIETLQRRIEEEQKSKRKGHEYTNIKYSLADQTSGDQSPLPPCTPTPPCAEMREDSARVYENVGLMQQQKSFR
# In short: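 Compounds first tested in duplicate at 25 uM; those reaching ~30% inhibition rerun in singleton concentration-response, top 50 uM. Phosphatase activity measured after 0.5 h by fluorescence with mobility-shift separation, relative to DMSO.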
# [12] = biological target: Tyrosine-protein phosphatase non-receptor type 13 (Homo sapiens) (UniProt Q12923); test: NVS_ENZ_hPTPN13: NovaScreen (NVS) Enzymatic Assay for human Protein Tyrosine Phosphatase Non-receptor Type 13 (PTPN13) (AID 2283205)
# In short: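 Screened first at a single 25 uM in duplicate; compounds passing the threshold (e.g. 30% inhibition) were rerun in concentration series, top 50 uM. Recombinant enzyme, fluorescent substrate, mobility-shift separation, 0.5 h read. Data fitted as inhibition relative to DMSO.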
# [13] = biological target: human Protein Tyrosine Phosphatase Non-receptor Type 2 (PTPN2), PTPN2 (gene 5771) (UniProt P17706); test: NVS_ENZ_hPTPN2: NovaScreen (NVS) Enzymatic Assay for human Protein Tyrosine Phosphatase Non-receptor Type 2 (PTPN2) (AID 2283207)
# In short: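 Activity measured as fluorescence after mobility-shift separation of substrate and product, 1 h after compound. Duplicate single-point 25 uM primary testing, concentration series for actives; inhibition scored as signal loss relative to DMSO baseline.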
# [14] = biological target: human Tyrosine Protein Kinase Receptor Tie-2 (Tie2), TEK (gene 7010) (UniProt Q02763); test: NVS_ENZ_hTie2: NovaScreen (NVS) Enzymatic Assay for human Tyrosine Protein Kinase Receptor Tie-2 (Tie2) (AID 2283225)
# Sequence of human Tyrosine Protein Kinase Receptor Tie-2 (Tie2), TEK (gene 7010) (Q02763 whole entry, looked up): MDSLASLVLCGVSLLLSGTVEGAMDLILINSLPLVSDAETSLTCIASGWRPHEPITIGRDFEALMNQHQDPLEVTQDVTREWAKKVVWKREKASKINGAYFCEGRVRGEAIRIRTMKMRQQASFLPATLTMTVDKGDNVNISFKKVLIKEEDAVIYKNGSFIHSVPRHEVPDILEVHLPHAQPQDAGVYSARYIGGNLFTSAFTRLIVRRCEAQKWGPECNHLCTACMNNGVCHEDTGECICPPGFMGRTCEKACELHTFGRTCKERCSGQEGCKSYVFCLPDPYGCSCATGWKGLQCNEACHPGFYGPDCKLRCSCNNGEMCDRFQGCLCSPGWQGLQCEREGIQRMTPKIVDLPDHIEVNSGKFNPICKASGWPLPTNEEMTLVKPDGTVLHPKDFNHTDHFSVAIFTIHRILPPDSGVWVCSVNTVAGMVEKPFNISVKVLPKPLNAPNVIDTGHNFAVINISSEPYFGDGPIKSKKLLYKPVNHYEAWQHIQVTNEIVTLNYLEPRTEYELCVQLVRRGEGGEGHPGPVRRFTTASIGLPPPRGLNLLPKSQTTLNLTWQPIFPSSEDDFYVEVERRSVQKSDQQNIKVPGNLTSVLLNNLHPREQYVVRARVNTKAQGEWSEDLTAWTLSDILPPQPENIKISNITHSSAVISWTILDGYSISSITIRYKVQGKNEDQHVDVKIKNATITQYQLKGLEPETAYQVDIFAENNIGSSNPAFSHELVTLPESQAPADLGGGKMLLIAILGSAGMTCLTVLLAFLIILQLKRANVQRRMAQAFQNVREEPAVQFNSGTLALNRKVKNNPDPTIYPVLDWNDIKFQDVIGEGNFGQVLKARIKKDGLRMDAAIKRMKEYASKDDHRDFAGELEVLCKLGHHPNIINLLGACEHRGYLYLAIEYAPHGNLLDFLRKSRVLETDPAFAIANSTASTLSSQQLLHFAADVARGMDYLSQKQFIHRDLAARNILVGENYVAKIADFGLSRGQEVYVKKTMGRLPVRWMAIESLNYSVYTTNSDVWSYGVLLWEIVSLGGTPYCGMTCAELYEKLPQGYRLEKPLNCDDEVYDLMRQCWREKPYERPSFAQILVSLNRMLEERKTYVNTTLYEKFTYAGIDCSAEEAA
# In short: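 Substrate and product were separated by mobility shift and detected by fluorescence after a 1-hour reaction with recombinant Tie2. Chemicals passing a 25 uM single-point screen were titrated to a maximum of 50 uM. Results were normalized to DMSO baseline.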
# [15] = biological target: human Vascular Endothelial Growth Factor Receptor 2 (VEGFR2), KDR (gene 3791) (UniProt P35968); test: NVS_ENZ_hVEGFR2: NovaScreen (NVS) Enzymatic Assay for human Vascular Endothelial Growth Factor Receptor 2 (VEGFR2) (AID 2283230)
# In short: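 Cell-free recombinant VEGFR2 kinase, fluorescent substrate with electrophoretic mobility-shift separation; read 1 h after dosing. Screened at 25 uM in duplicate, hits to concentration-response up to 50 uM; loss-of-signal versus DMSO.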
# [16] = biological target: rat Constitutive Nitric Oxide Synthase (CNOS), Nos1 (gene 24598) (UniProt P29476); test: NVS_ENZ_rCNOS: NovaScreen (NVS) Enzymatic Assay for rat Constitutive Nitric Oxide Synthase (CNOS) (AID 2283236)
# In short: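 Single 25 uM duplicate screen, then concentration series to 50 uM for chemicals meeting threshold. Rat brain membrane-derived CNOS activity detected radiometrically by filtration and scintillation counting, 1 h after compound addition; DMSO as baseline.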
# [17] = tested on: chicken Androgen Receptor (AR), gene 422165; test: ATG_chAR_XSP1: Attagene TRANS-FACTORIAL Multi-Species (XSP1) HepG2 Assay for chicken Androgen Receptor (AR) (AID 2283768)
# In short: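 Reporter mRNA read by RT-PCR with fluorescent labelling and capillary electrophoresis 24 h after chemical dosing of transiently transfected HepG2 cells. Chicken AR-Gal4 chimera, partially stimulated with 3 nM 6-alpha-fluorotestosterone; activity fitted upward relative to DMSO.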
# [18] = tested on: turtle Androgen Receptor (AR), gene 101947425; test: ATG_trAR_XSP1: Attagene TRANS-FACTORIAL Multi-Species (XSP1) HepG2 Assay for turtle Androgen Receptor (AR) (AID 2283786)
# In short: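 Partial androgen stimulation is provided by 3 nM 6-alpha-fluorotestosterone in a multi-species trans-factorial panel expressing a turtle AR–GAL4 fusion in HepG2. After 24 h, reporter mRNA is measured by RT-PCR and capillary electrophoresis and fitted upward against DMSO.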
# [19] = biological target: Estrogen receptor beta (Homo sapiens) (UniProt Q92731); test: ATG_hERb_XSP1: Attagene TRANS-FACTORIAL Multi-Species (XSP1) HepG2 Assay for human Estrogen Receptor (ESR2) (AID 2283788)
# In short: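 Transient MRTU transfection of HepG2; ERβ–GAL4 TRANS format; 24 h dosing; 3 nM 6α-fluorotestosterone co-added; RNA → RT-PCR → 6-FAM primer extension → CE; activity vs DMSO.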
# AR (gene 367) = AR (gene 367) (UniProt P10275); test: ACEA_AR_agonist_80hr: ACEA Biosciences xCELLigence Real-Time Cell Analysis on Androgen Receptor Agonism for Proliferation (AID 2283783);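 note: hits increase impedance growth signal above DMSO baseline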
# Sequence of AR (gene 367) (P10275 whole entry, looked up): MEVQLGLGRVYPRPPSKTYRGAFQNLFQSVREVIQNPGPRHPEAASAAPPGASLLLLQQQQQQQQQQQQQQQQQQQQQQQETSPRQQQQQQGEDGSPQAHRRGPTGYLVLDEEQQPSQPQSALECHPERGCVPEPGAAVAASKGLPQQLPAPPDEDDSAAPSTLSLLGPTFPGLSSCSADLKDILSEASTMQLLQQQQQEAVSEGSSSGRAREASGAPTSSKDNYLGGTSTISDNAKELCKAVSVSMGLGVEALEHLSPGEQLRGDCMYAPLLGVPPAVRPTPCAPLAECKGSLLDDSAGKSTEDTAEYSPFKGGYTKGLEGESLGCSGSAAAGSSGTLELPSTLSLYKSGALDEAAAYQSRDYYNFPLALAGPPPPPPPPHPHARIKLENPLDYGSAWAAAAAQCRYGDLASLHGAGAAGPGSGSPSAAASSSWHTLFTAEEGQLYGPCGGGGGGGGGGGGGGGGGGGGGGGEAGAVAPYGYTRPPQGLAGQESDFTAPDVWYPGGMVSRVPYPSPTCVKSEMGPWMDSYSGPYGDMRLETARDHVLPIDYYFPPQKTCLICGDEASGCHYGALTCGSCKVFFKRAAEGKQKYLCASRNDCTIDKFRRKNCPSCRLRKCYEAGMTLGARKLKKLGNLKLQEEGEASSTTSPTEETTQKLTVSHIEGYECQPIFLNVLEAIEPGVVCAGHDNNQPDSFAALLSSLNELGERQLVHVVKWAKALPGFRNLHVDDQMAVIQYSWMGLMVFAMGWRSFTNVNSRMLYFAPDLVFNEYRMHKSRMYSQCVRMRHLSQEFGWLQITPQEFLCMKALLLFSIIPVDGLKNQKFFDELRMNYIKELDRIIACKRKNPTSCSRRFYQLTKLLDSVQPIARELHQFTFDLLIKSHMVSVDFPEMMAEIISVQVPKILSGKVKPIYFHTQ
# In short: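 Impedance (RT-CES) growth signal at 80 h post-dose; 22Rv1 cells, 8-pt 1:4 series, top 100 uM final, DMSO ≤0.5%; duplicate plates; gain-of-signal fit relative to DMSO baseline.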
compound,measurement,setting,value
CC(C)(c1cc(Cl)c(O)c(Cl)c1)c1cc(Cl)c(O)c(Cl)c1,AC50,[1],2.8 µM (active)
same,outcome,[2],inactive
O=C=Nc1ccccc1,AC50,[3],9.8 µM (active)
O=C1C=CC(=O)C=C1,outcome,[4],inactive
Nc1ccccc1,AC50,[5],9.69 µM (active)
Cc1cc(C)c(C2=C(OC(=O)CC(C)(C)C)C3(CCCC3)OC2=O)c(C)c1,outcome,[6],inactive
O=[N+]([O-])c1ccc(Cl)cc1,outcome,[7],inactive
same,outcome,[8],inactive
same,outcome,[9],inactive
same,outcome,[10],inactive
same,outcome,[11],inactive
same,outcome,[12],inactive
same,outcome,[13],inactive
same,outcome,[14],inactive
same,outcome,[15],inactive
same,outcome,[16],inactive
CC(C)CCCCCCCOC(=O)c1ccccc1C(=O)OCCCCCCCC(C)C,outcome,[17],inactive
same,outcome,[18],inactive
same,outcome,[19],inactive
c1ccc2c(c1)CCCC2,outcome,AR (gene 367),inactive
